# According to PubChem BioAssay (EPA / NIEHS):
# Where “and” joins values, the source holds several entries; their conditions need not be identical. Equal values may be shown once. Records with an inconclusive call do not appear. Some structures have more than one record in an assay (separate samples or runs), and their calls can disagree. Calls of active or inactive are those of the source. The calls were made as follows, unless noted: active = hit-call score of the fitted dose curve at least 0.9, where 1 is the maximum; inconclusive = response in the unintended direction; inactive = score below 0.9.
# Tests used:
# [1] = biological target: mouse Estrogen Receptor alpha (Era), Esr1 (gene 13982) (UniProt P19785); assay: NVS_NR_mERa: NovaScreen (NVS) Nuclear Receptor Binding Assay for mouse Estrogen Receptor alpha (Era) (AID 2283378);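 also: hit means loss of bound radioligand signal relative to DMSO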
# mouse Estrogen Receptor alpha (Era), Esr1 (gene 13982), sequence (P19785 whole entry, looked up): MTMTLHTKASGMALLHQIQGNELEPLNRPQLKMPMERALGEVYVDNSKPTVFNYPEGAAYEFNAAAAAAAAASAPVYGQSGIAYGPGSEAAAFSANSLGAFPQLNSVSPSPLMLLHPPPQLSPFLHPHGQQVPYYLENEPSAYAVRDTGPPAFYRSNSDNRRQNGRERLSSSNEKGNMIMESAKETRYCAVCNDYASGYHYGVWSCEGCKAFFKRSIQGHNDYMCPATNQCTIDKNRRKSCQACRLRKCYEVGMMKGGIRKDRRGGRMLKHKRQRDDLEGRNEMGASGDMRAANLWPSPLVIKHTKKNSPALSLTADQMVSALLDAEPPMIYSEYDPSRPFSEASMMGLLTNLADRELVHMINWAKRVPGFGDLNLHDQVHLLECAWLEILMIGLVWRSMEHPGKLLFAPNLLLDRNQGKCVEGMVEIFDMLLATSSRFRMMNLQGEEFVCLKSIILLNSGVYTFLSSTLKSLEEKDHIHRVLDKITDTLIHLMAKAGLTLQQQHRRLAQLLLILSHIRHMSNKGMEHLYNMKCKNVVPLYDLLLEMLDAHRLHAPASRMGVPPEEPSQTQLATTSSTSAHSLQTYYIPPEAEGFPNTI
# In short: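 Cell-free radioligand binding with extracted mouse Era protein; competitive displacement of radiolabelled ligand, read by filter-based scintillation counting 18 hours after dosing. Loss of signal versus DMSO baseline taken as binding; single screening concentration 25 uM, actives followed in concentration series.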
# [2] = biological target: Estrogen receptor beta (Homo sapiens) (UniProt Q92731); assay: OT_ER_ERbERb_1440: Odyssey Thera (OT) 24-hour HEK293T Protein-Complementation Assay for Estrogen Receptor-beta/-beta Homodimer (AID 2283380);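 also: fluorescence gain from ER beta LBD homodimer complementation read by laser scanning cytometry; scored as signal increase over DMSO baseline for both agonists and antagonists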
# Estrogen receptor beta (Homo sapiens), sequence (Q92731 whole entry, looked up, the tested form may be a part): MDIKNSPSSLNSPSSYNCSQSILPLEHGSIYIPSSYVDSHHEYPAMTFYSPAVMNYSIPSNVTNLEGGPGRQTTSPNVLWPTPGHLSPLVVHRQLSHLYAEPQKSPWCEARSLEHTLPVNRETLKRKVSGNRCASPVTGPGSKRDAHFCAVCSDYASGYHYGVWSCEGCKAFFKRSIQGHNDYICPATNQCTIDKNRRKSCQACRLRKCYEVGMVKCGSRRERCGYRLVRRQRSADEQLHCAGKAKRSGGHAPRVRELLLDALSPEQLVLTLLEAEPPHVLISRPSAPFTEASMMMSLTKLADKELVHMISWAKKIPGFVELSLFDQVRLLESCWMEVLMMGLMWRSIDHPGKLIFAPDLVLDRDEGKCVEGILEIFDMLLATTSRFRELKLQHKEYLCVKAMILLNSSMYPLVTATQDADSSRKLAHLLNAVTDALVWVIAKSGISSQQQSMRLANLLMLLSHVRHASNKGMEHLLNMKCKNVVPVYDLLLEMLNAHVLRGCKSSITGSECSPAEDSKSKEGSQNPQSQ
# In short: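 HEK293T cells stably expressing human ER-beta LBD (aa 310-547) PCA homodimer pair, dosed 24 h; formaldehyde-fixed, Draq5-stained. Readout: increase in nuclear (agonist) or nuclear plus cytoplasmic (antagonist) fluorescence intensity versus DMSO, gain-of-signal fitting.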
# [3] = biological target: Estrogen receptor (Homo sapiens) (UniProt P03372); assay: OT_ERa_GFPERaERE_0480: Odyssey Thera (OT) 8-hour HeLa Transcription Induction Assay for Estrogen Receptor (AID 2283381; active = hit-call score of the fitted dose curve at least 0.9, where 1 is the maximum; inactive = score below 0.9)
# Estrogen receptor (Homo sapiens), sequence (P03372 whole entry, looked up): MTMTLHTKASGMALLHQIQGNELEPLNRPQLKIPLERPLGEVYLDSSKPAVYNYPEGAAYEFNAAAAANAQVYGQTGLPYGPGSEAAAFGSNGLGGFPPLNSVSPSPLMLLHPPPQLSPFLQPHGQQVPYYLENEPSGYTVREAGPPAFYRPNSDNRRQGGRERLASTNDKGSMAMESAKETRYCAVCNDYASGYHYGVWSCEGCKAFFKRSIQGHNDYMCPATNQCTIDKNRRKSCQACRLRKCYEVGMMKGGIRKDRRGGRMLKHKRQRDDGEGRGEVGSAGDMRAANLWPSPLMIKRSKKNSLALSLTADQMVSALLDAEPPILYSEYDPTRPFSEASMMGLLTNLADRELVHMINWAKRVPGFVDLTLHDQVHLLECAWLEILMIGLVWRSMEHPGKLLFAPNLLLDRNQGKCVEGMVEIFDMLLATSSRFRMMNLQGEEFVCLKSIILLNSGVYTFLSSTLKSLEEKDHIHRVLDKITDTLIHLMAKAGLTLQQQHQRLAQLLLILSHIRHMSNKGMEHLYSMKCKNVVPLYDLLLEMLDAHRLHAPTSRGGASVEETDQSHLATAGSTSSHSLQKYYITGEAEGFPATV
# In short: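 Cells (HeLa) receive compound; after 8 h, reporter fluorescence is imaged and quantified by high-content analysis. Gain-of-signal relative to DMSO gives the endpoint.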
# [4] = biological target: Bile acid receptor (Homo sapiens) (UniProt Q96RI1); assay: OT_FXR_FXRSRC1_0480: Odyssey Thera (OT) 8-hour HEK293T Protein-Complementation Assay for Farnesoid X receptor/SRC-1 Co-activator (AID 2283383)
# Bile acid receptor (Homo sapiens), sequence (Q96RI1 whole entry, looked up, the tested form may be a part): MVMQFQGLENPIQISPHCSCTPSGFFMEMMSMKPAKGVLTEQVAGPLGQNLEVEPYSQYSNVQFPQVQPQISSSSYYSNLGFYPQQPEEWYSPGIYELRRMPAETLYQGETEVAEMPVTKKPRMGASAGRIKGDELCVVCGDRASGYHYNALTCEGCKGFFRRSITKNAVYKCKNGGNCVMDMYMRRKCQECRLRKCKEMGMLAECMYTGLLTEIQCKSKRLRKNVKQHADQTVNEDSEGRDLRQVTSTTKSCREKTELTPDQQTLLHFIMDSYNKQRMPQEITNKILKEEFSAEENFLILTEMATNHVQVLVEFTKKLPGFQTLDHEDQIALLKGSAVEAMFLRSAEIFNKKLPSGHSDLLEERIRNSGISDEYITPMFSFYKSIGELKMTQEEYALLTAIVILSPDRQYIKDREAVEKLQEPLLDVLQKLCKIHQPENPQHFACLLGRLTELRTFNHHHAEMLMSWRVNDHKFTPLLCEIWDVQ
# In short: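 Co-activator recruitment to FXR was measured in living HEK293T cells, where interaction of the two fused partners restored an active fluorescent reporter. Signal gain after 8 h treatment was referenced to DMSO.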
# [5] = biological target: Bile acid receptor (Homo sapiens) (UniProt Q96RI1); assay: OT_FXR_FXRSRC1_1440: Odyssey Thera (OT) 24-hour HEK293T Protein-Complementation Assay for Farnesoid X receptor/SRC-1 Co-activator (AID 2283384)
# In short: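 Cell-based binding reporter: interaction of FXR with SRC-1 brings reporter fragments together, giving a fluorescence signal read 24 h after dosing of HEK293T cells.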
# [6] = biological target: Retinoic acid receptor RXR-alpha (Homo sapiens) (UniProt P19793); assay: OT_NURR1_NURR1RXRa_0480: Odyssey Thera (OT) 8-hour HEK293T Protein Complementation Assay for Nurr1/retinoid X receptor (RXR) (AID 2283385)
# Retinoic acid receptor RXR-alpha (Homo sapiens), sequence (P19793 whole entry, looked up, the tested form may be a part): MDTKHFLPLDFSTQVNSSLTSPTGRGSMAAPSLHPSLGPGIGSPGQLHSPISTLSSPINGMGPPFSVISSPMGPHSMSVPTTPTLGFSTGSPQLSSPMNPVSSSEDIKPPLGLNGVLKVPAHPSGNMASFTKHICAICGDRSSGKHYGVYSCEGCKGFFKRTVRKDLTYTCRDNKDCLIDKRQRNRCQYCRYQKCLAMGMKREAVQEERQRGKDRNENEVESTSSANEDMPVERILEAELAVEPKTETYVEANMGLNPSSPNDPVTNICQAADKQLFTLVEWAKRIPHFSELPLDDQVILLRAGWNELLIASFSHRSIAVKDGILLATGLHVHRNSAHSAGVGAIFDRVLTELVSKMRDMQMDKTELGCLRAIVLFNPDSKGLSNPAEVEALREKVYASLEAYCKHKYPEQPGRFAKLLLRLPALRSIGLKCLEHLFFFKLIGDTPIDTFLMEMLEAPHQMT
# In short: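 Compounds are applied to HEK293T cells carrying Nurr1 and RXRα linked to reporter fragments. After 8 h, fluorescence intensity reports heterodimer formation, with DMSO as baseline.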
# [7] = biological target: Retinoic acid receptor RXR-alpha (Homo sapiens) (UniProt P19793); assay: OT_NURR1_NURR1RXRa_1440: Odyssey Thera (OT) 24-hour HEK293T Protein Complementation Assay for Nurr1/retinoid X receptor (RXR) (AID 2283386)
# In short: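 Measured as fluorescence from a reconstituted split reporter, this 24 h HEK293T complementation assay scores compound-induced gain of Nurr1/RXRα association relative to DMSO.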
# [8] = biological target: Peroxisome proliferator-activated receptor gamma (Homo sapiens) (UniProt P37231); assay: OT_PPARg_PPARgSRC1_0480: Odyssey Thera (OT) 8-hour Protein-Complementation Assay for Peroxisome Proliferator-activated Receptor Gamma / SRC-1 Co-activator (AID 2283387)
# Peroxisome proliferator-activated receptor gamma (Homo sapiens), sequence (P37231 whole entry, looked up, the tested form may be a part): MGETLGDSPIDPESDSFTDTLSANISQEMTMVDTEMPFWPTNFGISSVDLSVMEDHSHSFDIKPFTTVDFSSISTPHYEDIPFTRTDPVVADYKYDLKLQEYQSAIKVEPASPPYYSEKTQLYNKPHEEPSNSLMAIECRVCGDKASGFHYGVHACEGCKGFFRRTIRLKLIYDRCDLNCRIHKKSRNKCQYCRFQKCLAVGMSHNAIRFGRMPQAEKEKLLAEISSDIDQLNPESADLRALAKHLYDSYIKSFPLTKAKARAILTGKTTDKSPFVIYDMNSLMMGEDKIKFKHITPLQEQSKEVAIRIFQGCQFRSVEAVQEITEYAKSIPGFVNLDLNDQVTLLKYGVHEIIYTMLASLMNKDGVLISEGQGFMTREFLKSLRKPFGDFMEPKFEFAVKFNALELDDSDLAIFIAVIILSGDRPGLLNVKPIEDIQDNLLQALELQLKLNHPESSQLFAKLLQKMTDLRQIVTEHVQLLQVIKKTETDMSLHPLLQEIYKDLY
# In short: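 Split-YFP (IFP1/IFP2) PPARg/SRC-1 reporter, HEK293T, 37 °C, 5% CO2; 8 h compound; formaldehyde fix + Draq5; high-content imaging, N/C ratio, ≥350 cells/image, positive direction vs DMSO.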
# [9] = biological target: Peroxisome proliferator-activated receptor gamma (Homo sapiens) (UniProt P37231); assay: OT_PPARg_PPARgSRC1_1440: Odyssey Thera (OT) 24-hour Protein-Complementation Assay for Peroxisome Proliferator-activated Receptor Gamma/ SRC-1 Co-activator (AID 2283388)
# In short: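 HEK293T cells transiently transfected with PPARg and SRC-1 fused via (Gly4Ser)2 linker to split Venus YFP fragments (IFP1/IFP2) were dosed 24 h; fixed, Draq5-stained, imaged at 488/635 nm; nuclear/cytoplasmic fluorescence ratio scored versus DMSO baseline, gain-of-signal.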
# [10] = CEETOX_H295R_11DCORT: CeeTox H295R High-throughput Steroidogenesis Assay for 11-Deoxycortisol (11DCORT) (AID 2283432; active = hit-call score of the fitted dose curve at least 0.9, where 1 is the maximum; inactive = score below 0.9;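 also: 11-deoxycortisol secreted into the medium measured by LC-MS/MS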); conditions: actives raise or lower the signal
# In short: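 Steroidogenesis in human H295R cells: 48 h chemical exposure after forskolin priming, 11-deoxycortisol measured by LC-MS/MS.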
# [11] = CEETOX_H295R_OHPREG: CeeTox H295R High-throughput Steroidogenesis Assay for OH-Pregnenolone (OHPREG) (AID 2283434; active = hit-call score of the fitted dose curve at least 0.9, where 1 is the maximum; inactive = score below 0.9); conditions: actives raise or lower the signal
# In short: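 Human adrenal H295R cells were prestimulated 48 h with 10 uM forskolin, then exposed 48 h to chemical in 0.1% DMSO. Medium 17alpha-hydroxypregnenolone was quantified by HPLC-MS/MS after MTBE extraction; bidirectional fitting versus DMSO baseline.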
# [12] = CEETOX_H295R_OHPROG: CeeTox H295R High-throughput Steroidogenesis Assay for OH-Progesterone (OHPROG) (AID 2283435; active = hit-call score of the fitted dose curve at least 0.9, where 1 is the maximum; inactive = score below 0.9;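 as to AC50: 17alpha-hydroxyprogesterone secreted into medium measured by HPLC-MS/MS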); conditions: actives raise or lower the signal
# In short: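 Secreted 17alpha-hydroxyprogesterone is read by tandem MS from media of forskolin-primed H295R cells dosed with chemical for 48 h. Activity is fitted in both directions against DMSO baseline; cytotoxic concentrations are re-tested diluted.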
# [13] = CEETOX_H295R_CORTIC: CeeTox H295R High-throughput Steroidogenesis Assay for Corticosterone (CORTIC) (AID 2283437; active = hit-call score of the fitted dose curve at least 0.9, where 1 is the maximum; inactive = score below 0.9;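 also: corticosterone secreted into medium quantified by mass spectrometry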); conditions: actives raise or lower the signal
# In short: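 H295R cells were prestimulated 48 h with 10 uM forskolin, then exposed 48 h to test chemical in 0.1% DMSO. Medium corticosterone was MTBE-extracted and quantified by HPLC-MS/MS; bidirectional fit versus DMSO baseline.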
# [14] = CEETOX_H295R_CORTISOL: CeeTox H295R High-throughput Steroidogenesis Assay for Cortisol (AID 2283438; active = hit-call score of the fitted dose curve at least 0.9, where 1 is the maximum; inactive = score below 0.9;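 also: cortisol secreted into medium quantified by LC-MS/MS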); conditions: actives raise or lower the signal
# In short: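 Human adrenocortical H295R cells (passage ≤10) received test chemicals for 48 h after forskolin priming. Secreted cortisol was measured by LC-MS/MS.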
# [15] = biological target: human Norepinephrine Transporter (NET), SLC6A2 (gene 6530) (UniProt P23975); assay: NVS_TR_hNET: NovaScreen (NVS) Transporter Assay for human Norepinephrine Transporter (NET) (AID 2283377);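 also: cell-free membrane protein extracted from CHO cells expressing human NET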
# human Norepinephrine Transporter (NET), SLC6A2 (gene 6530), sequence (P23975 whole entry, looked up): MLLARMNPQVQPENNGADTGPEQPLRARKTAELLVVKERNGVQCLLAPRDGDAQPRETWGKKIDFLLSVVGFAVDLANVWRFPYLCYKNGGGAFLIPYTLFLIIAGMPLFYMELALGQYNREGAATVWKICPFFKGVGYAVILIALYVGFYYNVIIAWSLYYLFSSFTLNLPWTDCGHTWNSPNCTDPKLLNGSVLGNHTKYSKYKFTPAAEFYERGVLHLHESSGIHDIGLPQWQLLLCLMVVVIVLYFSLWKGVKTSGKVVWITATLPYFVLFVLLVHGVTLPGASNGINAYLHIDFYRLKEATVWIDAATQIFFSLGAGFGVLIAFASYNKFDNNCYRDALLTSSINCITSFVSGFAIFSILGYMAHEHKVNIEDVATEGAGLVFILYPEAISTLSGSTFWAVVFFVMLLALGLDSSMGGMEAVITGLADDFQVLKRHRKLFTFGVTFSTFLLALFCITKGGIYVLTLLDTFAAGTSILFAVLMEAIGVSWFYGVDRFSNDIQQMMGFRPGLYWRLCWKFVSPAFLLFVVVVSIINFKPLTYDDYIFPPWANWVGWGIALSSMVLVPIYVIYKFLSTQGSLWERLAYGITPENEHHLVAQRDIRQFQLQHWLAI
# In short: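 Radioligand binding to human NET in cell-free CHO-derived protein preparations, read by filter-based scintillation counting 1 hour after dosing. Loss of signal versus DMSO baseline indicated displacement; primary screening in duplicate at 25 uM, actives then titrated.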
# [16] = biological target: Estrogen receptor (Homo sapiens) (UniProt P03372); assay: OT_ERa_GFPERaERE_0120: Odyssey Thera (OT) 2-hour HeLa Transcription Induction Assay for Estrogen Receptor (AID 2283382)
# In short: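 Measures ESR1 pathway reporter gain-of-signal in HeLa cells after a 2-hour treatment, detected as fluorescent protein induction by microscopy, DMSO as baseline.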
# [17] = biological target: Agonist Androgen Response Element (ARE), AR (gene 367) (UniProt P10275); assay: OT_AR_ARELUC_AG_1440: Odyssey Thera (OT) 24-hour CHO-K1 Luciferase Assay for Agonist Androgen Response Element (ARE) (AID 2283379)
# Agonist Androgen Response Element (ARE), AR (gene 367), sequence (P10275 whole entry, looked up): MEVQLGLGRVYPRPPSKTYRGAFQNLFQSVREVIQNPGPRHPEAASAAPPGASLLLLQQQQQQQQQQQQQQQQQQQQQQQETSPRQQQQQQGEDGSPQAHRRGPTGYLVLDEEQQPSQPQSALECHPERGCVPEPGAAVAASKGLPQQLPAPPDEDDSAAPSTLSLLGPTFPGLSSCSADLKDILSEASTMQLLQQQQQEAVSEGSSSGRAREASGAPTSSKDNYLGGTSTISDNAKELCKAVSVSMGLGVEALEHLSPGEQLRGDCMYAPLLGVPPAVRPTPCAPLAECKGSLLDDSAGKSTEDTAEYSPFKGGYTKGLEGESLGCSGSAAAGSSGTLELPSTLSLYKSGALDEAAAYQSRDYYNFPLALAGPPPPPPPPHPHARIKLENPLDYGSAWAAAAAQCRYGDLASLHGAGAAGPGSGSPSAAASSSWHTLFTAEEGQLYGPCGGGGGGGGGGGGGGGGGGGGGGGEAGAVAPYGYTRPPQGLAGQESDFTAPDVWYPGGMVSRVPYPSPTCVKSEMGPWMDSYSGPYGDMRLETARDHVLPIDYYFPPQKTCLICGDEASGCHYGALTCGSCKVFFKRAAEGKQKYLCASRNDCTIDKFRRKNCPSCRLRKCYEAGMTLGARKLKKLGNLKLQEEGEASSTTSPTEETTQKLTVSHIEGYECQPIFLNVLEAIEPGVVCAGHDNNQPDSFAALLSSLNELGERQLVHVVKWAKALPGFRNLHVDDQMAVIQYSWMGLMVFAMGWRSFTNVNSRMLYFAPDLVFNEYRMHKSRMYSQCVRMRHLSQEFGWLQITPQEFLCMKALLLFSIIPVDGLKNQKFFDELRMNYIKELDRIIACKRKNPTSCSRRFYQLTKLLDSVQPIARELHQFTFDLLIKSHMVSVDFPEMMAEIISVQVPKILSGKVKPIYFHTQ
# In short: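 Seed CHO-K1 cells; dose compounds for 24 h; add D-luciferin plus ATP in PBS; read luminescence. Signal increase relative to vehicle defines agonist activity, with at least 3 replicate wells per sample.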
# [18] = biological target: rat Serotonin Transporter (SERT), Slc6a4 (gene 25553) (UniProt P31652); assay: NVS_TR_rSERT: NovaScreen (NVS) Transporter Assay for rat Serotonin Transporter (SERT) (AID 2283375)
# In short: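 Rat forebrain membranes were incubated with test chemical for 1 hour; radioligand binding to SERT was measured by filter-based scintillation counting. Primary screen ran in duplicate at 25 uM, with actives followed up in concentration series; DMSO served as negative control.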
# [19] = CEETOX_H295R_ANDR: CeeTox H295R High-throughput Steroidogenesis Assay for Androstenedione (ANDR) (AID 2283436; active = hit-call score of the fitted dose curve at least 0.9, where 1 is the maximum; inactive = score below 0.9); conditions: actives raise or lower the signal
# In short: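 H295R human adrenal cells (passages ≤10) were exposed to test chemicals for 48 h; androstenedione in medium was MTBE-extracted and quantified by HPLC-MS/MS against a 7-point standard curve. Bidirectional fitting used DMSO as baseline.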
smiles,measurement,setting,value
Fc1ccc(C2(Cn3cncn3)OC2c2ccccc2Cl)cc1 (centres undefined),outcome,[1],inactive
same,AC50,[2],19.2 µM (active)
same,outcome,[3],inactive
same,outcome,[4],inactive
same,AC50,[5],18.9 µM (active)
same,outcome,[6],inactive
same,outcome,[7],inactive
same,outcome,[8],inactive
same,outcome,[9],inactive
same,AC50,[10],7.55 µM (active)
same,AC50,[11],645 nM (active)
same,AC50,[12],2.06 µM (active)
same,outcome,[13],inactive
same,AC50,[14],3.04 µM (active)
CC(C)(c1ccccc1)c1ccc(O)c(C(C)(C)c2ccccc2)c1,outcome,[15],inactive
same,outcome,[1],inactive
same,outcome,[2],inactive
same,outcome,[3],inactive
same,outcome,[16],inactive
same,outcome,[8],inactive
same,outcome,[9],inactive
Nc1cccc2ccccc12,AC50,[15],14.8 µM (active)
COP(=S)(OC)Oc1ccc(Sc2ccc(OP(=S)(OC)OC)cc2)cc1,AC50,[15],1.39 µM (active)
same,outcome,[17],inactive
same,AC50,[2],33.8 µM (active)
same,outcome,[3],inactive
same,outcome,[6],inactive
same,outcome,[8],inactive
same,outcome,[9],inactive
O=C(O)C(F)(F)C(F)(F)C(F)(F)C(F)(F)C(F)(F)C(F)(F)C(F)(F)C(F)(F)C(F)(F)C(F)(F)F,outcome,[15],inactive
same,outcome,[2],inactive
same,outcome,[4],inactive
same,outcome,[5],inactive
same,outcome,[6],inactive
same,outcome,[7],inactive
same,outcome,[8],inactive
same,outcome,[9],inactive
CCC(=O)C(CC(C)N(C)C)(c1ccccc1)c1ccccc1 (centres undefined),AC50,[18],63.9 nM (active)
same,AC50,[15],5.61 µM (active)
same,outcome,[17],inactive
same,outcome,[2],inactive
same,outcome,[3],inactive
same,outcome,[16],inactive
same,outcome,[4],inactive
same,outcome,[5],inactive
same,outcome,[6],inactive
same,outcome,[7],inactive
same,outcome,[8],inactive
same,outcome,[9],inactive
C[C@]12CCC(=O)C[C@@H]1CC[C@@H]1[C@@H]2CC[C@]2(C)[C@@H](O)CC[C@@H]12,AC50,[2],6.06 µM (active) and 8.11 µM (active) and 7.61 µM (active)
same,outcome,[2],inactive
same,outcome,[6],inactive
same,AC50,[7],40.3 µM (active)
same,outcome,[7],inactive
same,outcome,[8],inactive
same,outcome,[9],inactive
same,AC50,[11],79.1 nM (active)
same,outcome,[12],inactive
N#CN=C(N)N,outcome,[2],inactive
same,outcome,[3],inactive
same,outcome,[16],inactive
same,outcome,[5],inactive
same,outcome,[7],inactive
same,outcome,[8],inactive
same,outcome,[9],inactive
COP(=O)(OC)O/C(=C\Cl)c1cc(Cl)c(Cl)cc1Cl,outcome,[1],inactive
same,outcome,[3],inactive
same,outcome,[4],inactive
same,outcome,[5],inactive
same,AC50,[6],4.45 µM (active)
same,outcome,[7],inactive
same,outcome,[8],inactive
same,outcome,[9],inactive
same,outcome,[11],inactive
same,outcome,[12],inactive
same,outcome,[19],inactive
Clc1ccc(C2(Cn3cncn3)CC(Br)CO2)c(Cl)c1 (centres undefined),outcome,[2],inactive
same,outcome,[3],inactive
same,outcome,[4],inactive
same,outcome,[5],inactive
same,outcome,[6],inactive
same,outcome,[7],inactive
same,outcome,[8],inactive
same,outcome,[9],inactive
